Sampled rows, rich in hits. Any-hit rate of the full collection: about 4.5%.
CSC inhib: cancer stem cell inhibition | inhibition, % at 7.5 µM | 300,000 compounds, 1.1% hits | AID 2717 | cancer stem cell-like cells viability, luminescence; in the data active means inhibition above about 75%; tested in HMLE shEcad cells
697 NFkB inh: inhibitors of the PMA/ionomycin-induced NF-kB reporter in 697 B cells; 330,000 compounds, 0.33% hits; 697 B-cell NF-kB luciferase reporter, 16 h; AID 435022; inhibition, % at 4 µM; in the data active means inhibition above about 35%
aSyn 5UTR inh: MLPCN primary screen, SNCA 5' untranslated region; alpha-synuclein 5'UTR reporter, inhibitor activity; inhibition, % (tested at 7.5 µM); 300,000 compounds, 0.82% hits; AID 1813; in the data active means inhibition above about 60%;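 further: H4 neuroglioblastoma cells stably carrying SNCA 5'UTR luciferase fusion; 0% = DMSO wells and 100% = positive control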
Mdm2-MdmX inh: human Mdm2/MdmX binding inhibition; O15151+Q00987; SaOS-2 split-luciferase Mdm2/MdmX complementation, luminescence; inhibition, % at 8 µM; 330,000 compounds, 3% hits; AID 485346;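 active means inhibition of at least 50% at 8 µM in the primary screen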
Target sequence (O15151 whole entry, looked up): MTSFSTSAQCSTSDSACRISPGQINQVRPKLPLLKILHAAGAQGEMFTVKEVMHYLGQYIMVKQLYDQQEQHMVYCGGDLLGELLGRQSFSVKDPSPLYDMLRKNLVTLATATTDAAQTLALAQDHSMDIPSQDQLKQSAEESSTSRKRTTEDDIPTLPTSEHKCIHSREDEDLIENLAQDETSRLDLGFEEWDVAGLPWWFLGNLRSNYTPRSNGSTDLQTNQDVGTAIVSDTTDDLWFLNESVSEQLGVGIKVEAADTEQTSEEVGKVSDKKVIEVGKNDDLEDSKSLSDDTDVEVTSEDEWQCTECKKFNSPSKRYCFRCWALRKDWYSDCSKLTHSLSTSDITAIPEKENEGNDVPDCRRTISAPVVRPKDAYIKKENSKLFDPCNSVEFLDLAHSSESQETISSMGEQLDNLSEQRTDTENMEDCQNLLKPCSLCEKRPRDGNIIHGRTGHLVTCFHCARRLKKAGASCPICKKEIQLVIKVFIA
Target sequence (Q00987 whole entry, looked up): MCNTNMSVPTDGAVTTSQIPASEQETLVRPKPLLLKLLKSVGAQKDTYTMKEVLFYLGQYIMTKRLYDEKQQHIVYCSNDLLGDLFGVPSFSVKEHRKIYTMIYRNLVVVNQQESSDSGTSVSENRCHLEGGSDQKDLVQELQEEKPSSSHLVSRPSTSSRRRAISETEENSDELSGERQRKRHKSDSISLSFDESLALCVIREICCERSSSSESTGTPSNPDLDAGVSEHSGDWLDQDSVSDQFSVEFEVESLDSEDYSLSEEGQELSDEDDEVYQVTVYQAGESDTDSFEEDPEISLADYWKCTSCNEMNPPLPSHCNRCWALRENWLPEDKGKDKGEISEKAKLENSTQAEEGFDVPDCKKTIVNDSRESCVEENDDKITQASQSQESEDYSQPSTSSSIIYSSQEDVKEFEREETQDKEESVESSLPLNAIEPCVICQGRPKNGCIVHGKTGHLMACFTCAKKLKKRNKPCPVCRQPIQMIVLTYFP
Gli-Sufu block: Gli-Sufu pathway antagonism; Sufu-KO-LIGHT fibroblasts, Gli luciferase reporter luminescence; inhibition, % at 5 µM; 340,000 compounds, 0.74% hits;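 active means inhibition above about 55%, limit read from the data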;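 further: 0% = DMSO-treated cells and 100% = wells with medium but no cells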
Jurkat NFkB inh: lowers PMA/ionomycin-induced NF-kB signal in Jurkat cells; inhibition, % at 4 µM; 330,000 compounds, 0.53% hits; PMA/ionomycin-induced NF-kB luciferase reporter, luminescence; in the data active means inhibition above about 50%
Gli-Sufu confirm: confirmation of Gli-SUFU pathway antagonists; shares compounds with Gli-Sufu block; Sufu-KO-LIGHT cells, Gli luciferase reporter, luminescence; inhibition, % at 5 µM; 2,500 compounds, 40% hits;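 active means mean inhibition at 5 µM reaching about 45%, limit read from the data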;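 further: plate controls were DMSO-treated cells for no effect and wells lacking cells for full effect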
Gli cytotox: cytotoxic in Gli-SUFU antagonist counter-screen. shares compounds with Gli-Sufu block. Sufu-KO-LIGHT cells cytotoxicity, ATP luminescence. cytotoxicity, % at 5 µM. 2,500 compounds, 32% hits;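 active means mean cytotoxicity at 5 µM above about 25%, limit read from the data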;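 further: cells exposed to compound overnight for roughly 16 to 18 hours; plate controls were DMSO wells with cells for no effect and medium without cells for full effect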
Wnt3a cs: Wnt3a reporter inhibition counter-screen; AID 651995; inhibition, % at 6.25 µM; 2,500 compounds, 20% hits; shares compounds with Gli-Sufu block; Wnt-LIGHT cells, Wnt3a-driven luciferase reporter, luminescence;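 active means mean inhibition above about 25%, limit read from the data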
* = called active by the depositor; ? = inconclusive; . = no result given.

SMILES	CSC inhib	697 NFkB inh	aSyn 5UTR inh	Mdm2-MdmX inh	Gli-Sufu block	Jurkat NFkB inh	Gli-Sufu confirm	Gli cytotox	Wnt3a cs
COc1ccc(Nc2nc(N3CCOCC3)nc(N3CCOCC3)n2)c(OC)c1	4.4	10.0	-20.5	20.6	59.4*	-16.0	42.2	-5.2	14.7
O=C(NC1CCCCC1)C(c1ccccn1)N(C(=O)c1csnn1)C1CCCCC1 (centres undefined)	-13.6	9.3	5.6	-5.3	5.8	-2.3	.	.	.
Cc1cc(=O)oc2cc(OCC3CC(c4ccc(N(C)C)cc4)=NO3)ccc12 (centres undefined)	10.2	5.8	-36.7	21.3	98.9*	-0.5	-0.1	17.2	-70.8
COc1cc(CCC(=O)Nc2ccc(C)c(S(=O)(=O)N3CCCCCC3)c2)cc(OC)c1OC	.	-18.4	.	34.7	51.1	16.3	30.2	4.2	-8.2
CC(CC(=O)N1CCN(c2cccc(Cl)c2)CC1)S(=O)(=O)c1ccc2c(c1)NC(=O)CO2 (centres undefined)	-8.1	-49.7	29.5	-2.5	58.7*	16.4	51.0*	20.3	0.2
COCCNc1nc2c(c(=O)n(C)c(=O)n2C)n1Cc1cccc(C)c1	-10.1	-15.9	15.3	3.9	61.4*	-1.9	62.6*	25.1*	24.2
CC(C)[C@@H](C(=O)OCC(=O)Nc1ccc2c(c1)OCO2)N1C(=O)c2ccccc2C1=O	3.8	-6.1	-2.6	-0.3	-4.7	11.8	.	.	.
COC(=O)[C@H](Cc1ccccc1)NC(=O)Cn1cnc(C(=O)Nc2ccc(C)c(C)c2)n1	.	22.1	.	12.9	-6.9	.	.	.	.
CCCCn1c(=O)[nH]c(=O)c2c1nc(-c1ccncc1)n2CCOC	-16.3	-1.7	26.7	9.9	3.6	-0.7	.	.	.
C=CCn1c(SCC(=O)Nc2cc3oc4ccccc4c3cc2OC)nnc1-c1cnccn1	-10.8	13.3	27.8	22.0	3.2	12.0	.	.	.
COc1ccc(N2CCN(C(=O)c3ccc(Cn4nc(C)c([N+](=O)[O-])c4C)o3)CC2)cc1	.	-7.8	26.1	1.2	90.3*	-0.4	10.7	26.9*	-41.0
Cc1ccc(C[n+]2cc(-c3ccc(Cl)cc3)n3c2CCC3)cc1	19.2	-22.4	.	37.3	76.8*	8.1	79.0*	32.4*	18.7
CN(C)S(=O)(=O)c1cccc(NC(=O)COC(=O)c2cccn2C)c1	-9.7	10.1	2.4	0.8	-1.6	8.4	.	.	.
Cn1c(CNc2nc3ccccc3n2CCN2CCCCC2)nc2ccccc21	-5.6	-8.7	-22.1	11.6	1.5	15.4	.	.	.
CC(C(=O)Nc1ccccc1)N(c1cccc(Cl)c1)S(C)(=O)=O (centres undefined)	-4.1	5.2	6.6	1.5	14.7	11.0	.	.	.
Cc1sc2ncnc(N3CCN(S(=O)(=O)c4ccccc4)CC3)c2c1C	.	-11.1	.	2.6	59.6*	4.4	53.6*	25.8*	30.4*
COc1ccc(C2C=C(C)Nc3nc4ccccc4n32)cc1 (centres undefined)	13.3	-11.9	-40.3	7.8	98.1*	-28.0	9.1	24.2	-26.1
CCCOc1nc2c(c(=O)n(C)c(=O)n2C)n1Cc1cccc2ccccc12	5.4	-69.7	-6.5	24.2	56.9*	18.5	57.6*	40.2*	9.5
CCN(CC)CCN(C(=O)c1ccc2ccccc2c1)c1nc2ccc(OC)cc2s1	12.1	3.2	-1.0	25.6	21.2	3.5	.	.	.
Nc1nonc1-n1nnc(C(=O)N/N=C/c2ccncc2)c1CSc1ccccc1	0.7	-30.8	-4.5	-3.9	62.4*	3.1	27.1	19.7	1.7
CN(Cc1cnc2nc(N)nc(N)c2n1)c1ccc(C(=O)NC(CCC(=O)O)C(=O)O)c2ccccc12 (centres undefined)	.	.	.	.	57.9*	.	37.7	29.4*	2.5
COc1ccc(S(=O)(=O)N2CCC(C(=O)N[C@@H](C)C(=O)NCc3ccccc3OC)CC2)cc1	12.2	1.7	14.8	9.1	-3.7	9.0	.	.	.
CN1CCN(/N=C/c2nc(-c3ccccc3)n3ccccc23)CC1	0.1	-25.5	-28.6	15.2	53.4	-11.9	8.1	-2.5	-3.0
C=CCNc1nc2c(c(=O)n(C)c(=O)n2C)n1CCCCCC	-7.9	6.5	-28.0	8.3	68.7*	47.9	74.7*	35.5*	40.0*
COCCCn1c(=O)c2ccccc2n(Cc2ccc(C)cc2)c1=O	-18.6	-26.5	18.6	-50.0	0.2	-8.7	.	.	.
SMILES	CSC inhib	697 NFkB inh	aSyn 5UTR inh	Mdm2-MdmX inh	Gli-Sufu block	Jurkat NFkB inh	Gli-Sufu confirm	Gli cytotox	Wnt3a cs
Cc1ccc(S(=O)(=O)N2C[C@@H]3CCCC[C@@H]3[C@@H](C)[C@H]2c2cn(Cc3ccccc3)c3ccccc23)cc1	.	26.4	.	20.3	87.5*	.	84.9*	31.6*	7.5
O=S(=O)(Nc1nc2ccccc2nc1N1CCN(c2ccccc2F)CC1)c1ccc(Cl)cc1	?	-1.6	0.0	26.1	17.3	-1.6	.	.	.
CC1(C)Cc2nc(Cl)c(C(N)=O)cc2CO1	-1.0	-3.0	12.3	-12.0	3.7	8.6	.	.	.
Cc1csc(NC(=O)CCc2nc3ccccc3s2)n1	5.2	2.9	-15.3	-40.6	99.2*	-6.0	9.8	5.7	-39.2
CC1CCC(NC(=O)COC(=O)c2cccnc2Cl)CC1 (centres undefined)	.	16.4	.	-13.2	-6.9	0.8	.	.	.
Cn1c(C(=O)NC2CCCC2)cc2c(=O)n(C)c3ccccc3c21	8.9	.	4.3	.	98.6*	.	30.9	14.3	-22.2
CCN(CC)C(=O)c1oc2ccc(S(=O)(=O)N3CC(C)CC(C)C3)cc2c1C (centres undefined)	-4.9	-8.9	23.1	34.9	63.0*	32.2	62.3*	22.9	43.8*
Cc1ccc(C)c(NS(=O)(=O)c2ccc(NC(=O)CSc3ccc(Cl)cc3)cc2)c1	-2.7	16.3	10.1	15.0	-2.2	-9.1	.	.	.
CCOc1ccccc1NC(=O)CCN1CCN(S(=O)(=O)c2ccc(Br)cc2)CC1	3.2	-6.5	34.3	11.1	52.6	-5.9	16.6	19.1	-73.6
CCCCCC[N+](C)(C)CCSSCC[N+](C)(C)CCCCCC	-2.8	19.6	-10.3	-23.3	6.1	6.2	.	.	.
N#CC1C=Cc2c(ccc3ccccc23)N1C(=O)c1ccccc1 (centres undefined)	.	.	.	.	51.0	.	61.0*	57.3*	6.6
Cn1cc(C(=O)N2CCN(C(=O)c3ccco3)CC2)c2c3ccccc3n(C)c2c1=O	4.1	13.2	19.3	18.2	5.8	-2.1	.	.	.
CCc1ccc(-c2nc(CSCC(=O)NCc3ccco3)c(C)o2)cc1	.	.	77.4*	.	84.1*	.	87.6*	-2.1	45.9*
COc1ccc(/C=C/C2=CCN(Cc3ccc(OC)cc3)CC2)cc1	4.4	-7.8	11.5	13.8	50.4	-11.2	17.7	10.6	-48.1
Clc1ccc(-c2cn(-c3ccc(Cl)cc3)c3[n+]2CCCCC3)cc1	-11.5	9.9	-21.6	36.6	57.8*	14.3	58.3*	29.3*	-42.9
